Consider 100 molecules from PubChem BioAssay AID598 (SRMLSC, 2007).

Out of some 85,000 compounds screened, about 5,100 (6%) were called active.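 How the source made its calls: active means viability at or below 40%; inactive means viability above 40%.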 The list comes from a sample in which actives are over-represented; it also holds similar structures and randomly drawn compounds.

This test in a line: H69AR cell viability reduction – human, 86K library, primary screen (AID 598).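 Further: multidrug resistant small cell line overexpressing MRP-1 efflux transporter; 100% = mean luminescence of untreated control wells.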 The conditions noted are these: H69AR lung tumor viability, ATP luminescence, 72 h; at 10 µM; active compounds read low.
With `FC(F)(F)c1cc(-c2ccco2)nc(NCc2ccc(Cl)cc2)n1`, the viability was 101% (inactive).
On to `Cc1ccc(OC(=O)c2cc3ccccc3o2)cc1`, for which the viability was 104% (inactive).
To `COc1ccc(NC(=O)CCN2CCCC2)c(OC)c1` belongs 94.6% (inactive); to `CC(O)CN(Cc1ccc(Cl)cc1)CC(C)O` (stereo not given), 100% (inactive); to `COc1ccc(-c2cc(C(=O)NCc3ccco3)no2)cc1OC`, 100% (inactive).
For `CC(C)CCNc1nc(N2CCCC2)c2c(c1C#N)CCN(C)C2`, the viability was 1.84% (active).
As for `Cc1ccc(S(=O)(=O)C2(S(=O)(=O)c3ccc(C)cc3)CCCC2)cc1`, the viability is 18.3% (active).
In the case of `Cc1ccc(S(=O)(=O)Oc2ccc(/C=N/NC(=O)c3c(Cl)cnn3C)cc2)cc1`, the viability is 79.2% (inactive).
For the molecule `c1ccc(-n2nc3ccccc3n2)cc1`, the viability was 96% (inactive).
Regarding `CC(C)C(=O)NC(NC(=S)NC1CCS(=O)(=O)C1)C(Cl)(Cl)Cl` (stereo not given), the viability was 102% (inactive).
Regarding `Cc1ccc(OCC(=O)N2CCN(C(=O)c3cccnc3)CC2)cc1`, the viability was 86.2% (inactive).
Then `CCCCCCC12CCC(C(=O)O)(CC1)CC2`, with 79.3% (inactive).
Then `O=S(=O)(N1CCCCC1)N1CCNCC1`, with 100% (inactive).
In the case of `COc1ccc(-c2nc3ccccc3n2CCC(C)C)cc1OC`, the viability is 28.8% (active).
To `O=C(CN(c1ccccc1)S(=O)(=O)c1ccc(Cl)cc1)Nc1ccccc1C(=O)N1CCCC1` belongs 84.3% (inactive).
To `COc1ccc(NC(=O)c2ccc(OC)cc2)cc1` belongs 105% (inactive); to `COc1ccc(C2SCCN2S(=O)(=O)c2ccccc2)cc1OC` (stereo not given), 81.4% (inactive).
For the molecule `Cc1ccccc1-n1nc(C)c2cc(C(=O)NC3CC3)sc21`, the viability was 66.4% (inactive).
`O=C(CC1(O)C(=O)N(CN2CCOCC2)c2ccccc21)c1ccccc1` (stereo not given): the viability is 79.9% (inactive).
To `COc1ccc(-c2cc(C(F)(F)F)nc(S(C)(=O)=O)n2)cc1OC` belongs 1.78% (active).
For `FC(F)(F)c1cnc(Oc2ccccc2-c2nnc(-c3ccc(Cl)cc3)o2)c(Cl)c1`, the viability is 92.2% (inactive).
With `COC(=O)Cn1c2ccc(C)cc2c2nc(C)sc21`, the viability was 98.6% (inactive).
Turning to `Cc1cccc(CCNS(=O)(=O)c2ccc(S(=O)(=O)NC3CCCC3)cc2)c1`, the viability is 78% (inactive).
`COc1ccc(C(C#N)Nc2ccccc2C)cc1` (stereo not given): the viability is 88.9% (inactive).
Then `CCCCOc1ccc(Cl)cc1CSc1nncn1N`, with 94% (inactive); and `O=C1Nc2c(Br)cc(Br)cc2C1(O)N1CCOCC1` (stereo not given), with 31.2% (active).
With `CCN1C(=O)/C(=C2/Sc3ccc(OC)cc3N2C)SC1=Nc1ccc(C)cc1`, the viability is 66.1% (inactive).
To `CC(C)c1nc2oc3c(N4CCN(C)CC4)ncnc3c2c2c1CCC2` belongs 33.7% (active); to `Cc1cccc2cc(C#N)c(N3CCCC3)nc12`, 100% (inactive).
For `S=C1NC(c2ccccc2)=NCN1c1ccc(Br)cc1`, the viability is 88.9% (inactive).
Turning to `Cn1c(C(=O)NCCCN2CCN(c3cccc(Cl)c3)CC2)cc2c(=O)n(C)c3ccccc3c21`, the viability was 1.66% (active).
To `CCC1(C)Cc2c(sc3nc(SC)nc(N)c23)CO1` (stereo not given) belongs 62.6% (inactive); to `CCOc1ccc(CN(Cc2ccco2)S(=O)(=O)c2ccc(-n3cnnn3)c(OC)c2)cc1`, 66.6% (inactive); to `CC1CCN(C(=O)CN(c2ccc(Oc3ccccc3)cc2)S(C)(=O)=O)CC1`, 85% (inactive).
To `Cc1cccc(N(CC(=O)N2CCOCC2)S(C)(=O)=O)c1` belongs 98% (inactive); to `COc1ccc(C2=NOC3(CC(=O)N(c4ccc(C)cc4)C3=O)C2)cc1` (stereo not given), 98.4% (inactive); to `CCN(CC)S(=O)(=O)c1cccc(C(=O)Nc2ccccc2)c1`, 38.5% (active).
As to `CCCc1nnc(NC(=O)c2cccs2)s1`, the viability is 102% (inactive).
As for `Cc1ccc(-c2noc(CSc3nnc(-c4ccccc4)n3C)n2)cc1`, the viability is 85.9% (inactive).
In the case of `CN(Cc1ccccc1)C(=O)CCNC(=O)Cn1cnc2ccccc2c1=O`, the viability is 93.7% (inactive).
Regarding `COc1cccc(NC(=O)Cc2ccc(C)cc2)c1`, the viability is 97.9% (inactive).
To `Cc1ccc2c(c1)N(CC(=O)N(Cc1ccccn1)Cc1ccco1)C(=O)C(C(C)C)O2` (stereo not given) belongs 35% (active); to `CCOCCOCCC(C(=O)O)P(=O)(c1ccccc1)c1ccccc1` (stereo not given), 103% (inactive); to `CCCCNC(=O)C1CCCN(S(=O)(=O)c2ccc(S(=O)(=O)NCC(C)C)cc2)C1` (stereo not given), 90.8% (inactive).
In the case of `CC(C)C[C@@H](N)c1nnc(SCC(=O)c2ccc(Cl)cc2)o1`, the viability is 86.9% (inactive).
Consider `CCn1c(SCC(=O)Nc2nc3ccc(OC)cc3s2)nnc1-c1ccoc1C`, for which the viability was 58.8% (inactive).
As to `O=C1N=C(N2CCCC2)S/C1=C\c1cccc(Br)c1`, the viability was 36.9% (active).
With `CC1CCCC(C)N1CCCNC(=O)c1cc2c(=O)n(C)c3ccccc3c2n1C` (stereo not given), the viability was 69.1% (inactive).
Turning to `CCNS(=O)(=O)c1ccc(NC(=O)Nc2cccc(C(F)(F)F)c2)cc1`, the viability is 9.94% (active).
As for `COc1ccc(-n2nnnc2SCC(=O)c2ccc(OC)c(OC)c2)cc1`, the viability is 92% (inactive).
`CC(C)Cn1c(CN(Cc2ccccc2)Cc2ccccc2)nc2c1c(=O)n(C)c(=O)n2C`: the viability was 61.6% (inactive).
Take `Cc1cc(S(=O)(=O)NC2CCCCC2)ccc1OCC(=O)NCc1cccnc1`: the viability is 107% (inactive).
As for `COc1ccccc1NC(=O)CSc1nnc(C)n1CC1CCCO1` (stereo not given), the viability is 113% (inactive).
Take `COC(=O)c1sc(NC(=O)c2ccc(OC)cc2OC)nc1C`: the viability is 69.8% (inactive).
Then `Cc1ccc(SC(=O)COc2ccc(C)c(C)c2)cc1`, with 16.4% (active); and `FC(F)(F)c1nnc2ccc(N3CCN(c4ccccc4)CC3)nn12`, with 92.5% (inactive).
Then `Cc1[nH][nH]c(=O)c1C(c1ccc(-c2ccc(Cl)cc2)o1)c1c(C)[nH][nH]c1=O`, with 1.92% (active); and `CC1CCN(C(=O)c2cc3nc(C4CC4)cc(C(F)(F)F)n3n2)CC1`, with 97.6% (inactive).
As for `COc1ccc(Br)cc1/C=N/n1c(C)nnc1C`, the viability is 28.1% (active).
In the case of `C=C(C)COc1ccc(-c2n[nH]c(C)c2-c2ccccc2OC)c(O)c1`, the viability is 39.9% (active).
As for `COc1ccc(CN2CN(C(C)C)CSC2=S)cc1`, the viability is 0.67% (active).
To `COc1cccc(C(=O)c2cc3ccc(O)cc3oc2=O)c1` belongs 68.4% (inactive); to `CC/C(O)=N\S(=O)(=O)c1ccc(N=NN(C)C)cc1`, 85.7% (inactive).
On to `CCOC(=O)C1=C(CSc2nnnn2C)N(C)C(=O)NC1c1ccccc1` (stereo not given), for which the viability is 93.1% (inactive).
On to `Brc1ccc(-c2nnc(-c3ccccc3)o2)o1`, for which the viability is 90% (inactive).
To `CCOC(=O)C1=C(C)NC(SC)=NC1c1ccccc1` (stereo not given) belongs 83.7% (inactive).
Turning to `N#C/C(=C(\O)CCl)c1nnc2n1CCCCC2`, the viability is 26.2% (active).
Turning to `COCCNC(=O)COc1ccc(C)c(C)c1`, the viability was 86% (inactive).
Regarding `COc1ccc(C(=O)Nc2ccc(F)cc2F)cc1`, the viability is 94.2% (inactive).
As to `COc1ccc(/C=C/C(=O)Nc2c(C)nn(C)c2C)cc1COc1ccc(Br)cc1`, the viability was 57.5% (inactive).
Then `CCOC(=O)c1ccc(-n2c(C)nc3c(cnn3-c3ccccc3C)c2=O)cc1`, with 96.7% (inactive).
Regarding `COC(=O)c1oc2ccc(Br)cc2c1NC(C)=O`, the viability was 95% (inactive).
Turning to `O=C(OCC#CCSc1nnc(-c2ccncc2)o1)c1sc2ccccc2c1Cl`, the viability is 2.76% (active).
With `Cc1ccc(C2(C(F)(F)F)N=C3Sc4cc(C)cc(C)c4N3C(=O)N2)cc1` (stereo not given), the viability is 101% (inactive).
As for `O=C(Nc1cccc(Cl)c1)Nc1nnc(-c2ccccc2)o1`, the viability was 70.9% (inactive).
In the case of `CC1Cc2ccccc2N1C(=O)CSc1nc2ccccc2o1` (stereo not given), the viability is 74.2% (inactive).
Take `O=C(Nc1nnc(C2CC2)s1)c1ccccn1`: the viability is 81% (inactive).
Consider `CCn1c(Cc2ccccc2)nnc1SCC(=O)Nc1ccccc1`, for which the viability is 90% (inactive).
As to `CCOC(=O)CN(Cc1ccc(OC)c(OC)c1)S(=O)(=O)c1ccc(OC)cc1`, the viability is 87.8% (inactive).
For `CCOC(=O)c1c(NC(C)=O)sc2c(O)c(Br)ccc12`, the viability was 94.9% (inactive).
For `COc1ccc(C)cc1S(=O)(=O)NCCc1ccccc1`, the viability was 96% (inactive).
Consider `Cc1nc2c(c(=O)n1Cc1ccco1)c1nc3ccccc3nc1n2Cc1ccccc1`, for which the viability is 11.2% (active).
Consider `CC(C)C(=O)N1c2ccccc2NC2=C(C(=O)CCC2)C1c1ccc(N(C)C)cc1` (stereo not given), for which the viability was 74.9% (inactive).
Regarding `OC(CN1C2=NCCCN2c2ccccc21)c1ccc(Br)cc1` (stereo not given), the viability is 86.5% (inactive).
Regarding `Cc1ccc(-c2noc(CSc3nnnn3-c3ccccc3)n2)cc1`, the viability was 86.2% (inactive).
`O=C(NC1CCCCC1)n1c(=O)oc2cc(S(=O)(=O)N3CCCCC3)ccc21`: the viability was 60.7% (inactive).
Regarding `Cc1noc(COc2ccccc2OCc2onc(C)c2Cl)c1Cl`, the viability is 93.3% (inactive).
With `O=C(CCc1ccccc1)NCc1cccnc1`, the viability is 97.5% (inactive).
With `CCOC(=O)C1CSC(CC(=O)Nc2ccc(OCC)cc2)C(=O)N1` (stereo not given), the viability was 86.6% (inactive).
In the case of `CCOC(=O)C1CCc2nc3ccccc3c(=O)n21` (stereo not given), the viability was 96.6% (inactive).
Consider `Cc1ccc(SCC(=O)c2cc(C)c(OC(=S)N(C)C)c(C)c2)cc1`, for which the viability was 64.6% (inactive).
Turning to `N=c1c2c3c(sc2nc2n1CCCCC2)CCCC3`, the viability was 84% (inactive).
As to `COC(=O)c1cc(NC(=O)CC2C(=O)NCCN2C(=O)c2ccc(F)cc2)cc(C(=O)OC)c1` (stereo not given), the viability is 80% (inactive).
For the molecule `O=C(Nc1ccccc1)Nc1ccccc1C(=O)NCc1ccco1`, the viability is 99.2% (inactive).
Turning to `Cc1cc(=O)oc2cc(NC(=O)C3CC(=O)N(Cc4ccccc4)C3)ccc12` (stereo not given), the viability was 96.1% (inactive).
As for `O=C(C(NS(=O)(=O)c1cccc2nsnc12)c1ccccc1)N1CCN(c2ccccc2)CC1` (stereo not given), the viability is 52.6% (inactive).
Then `CC(C)(C)c1nc2ccccc2c(=O)n1N1C(=O)c2ccccc2C1=O`, with 63.5% (inactive); and `CCCCc1nc2ccccc2c(=O)n1NC(=O)c1c(O)c2cccc3c2n(c1=O)CC3`, with 70.7% (inactive).
Consider `Cc1cc(=O)[nH]c(SCc2cccc(F)c2)n1`, for which the viability was 106% (inactive).
Turning to `O=c1onc(-c2cccs2)n1Cc1ccccc1`, the viability was 95.9% (inactive).
